Measured values as given in ChEMBL document CHEMBL1201862, “PubChem BioAssay data set” (2004).
In all, about 400,000 compounds went through this assay and about 2,100 (0.53%) were called active. Roughly 14% stayed inconclusive and do not appear here. No rule for the calls is given here. The list comes from a sample in which actives are over-represented; it also holds similar structures and randomly drawn compounds.

The compounds below were run against Ataxin-2 (Homo sapiens) (UniProt Q99700) (assay: qHTS for Inhibitors of ATXN expression.).
Sequence of Ataxin-2 (Homo sapiens) (Q99700 whole entry): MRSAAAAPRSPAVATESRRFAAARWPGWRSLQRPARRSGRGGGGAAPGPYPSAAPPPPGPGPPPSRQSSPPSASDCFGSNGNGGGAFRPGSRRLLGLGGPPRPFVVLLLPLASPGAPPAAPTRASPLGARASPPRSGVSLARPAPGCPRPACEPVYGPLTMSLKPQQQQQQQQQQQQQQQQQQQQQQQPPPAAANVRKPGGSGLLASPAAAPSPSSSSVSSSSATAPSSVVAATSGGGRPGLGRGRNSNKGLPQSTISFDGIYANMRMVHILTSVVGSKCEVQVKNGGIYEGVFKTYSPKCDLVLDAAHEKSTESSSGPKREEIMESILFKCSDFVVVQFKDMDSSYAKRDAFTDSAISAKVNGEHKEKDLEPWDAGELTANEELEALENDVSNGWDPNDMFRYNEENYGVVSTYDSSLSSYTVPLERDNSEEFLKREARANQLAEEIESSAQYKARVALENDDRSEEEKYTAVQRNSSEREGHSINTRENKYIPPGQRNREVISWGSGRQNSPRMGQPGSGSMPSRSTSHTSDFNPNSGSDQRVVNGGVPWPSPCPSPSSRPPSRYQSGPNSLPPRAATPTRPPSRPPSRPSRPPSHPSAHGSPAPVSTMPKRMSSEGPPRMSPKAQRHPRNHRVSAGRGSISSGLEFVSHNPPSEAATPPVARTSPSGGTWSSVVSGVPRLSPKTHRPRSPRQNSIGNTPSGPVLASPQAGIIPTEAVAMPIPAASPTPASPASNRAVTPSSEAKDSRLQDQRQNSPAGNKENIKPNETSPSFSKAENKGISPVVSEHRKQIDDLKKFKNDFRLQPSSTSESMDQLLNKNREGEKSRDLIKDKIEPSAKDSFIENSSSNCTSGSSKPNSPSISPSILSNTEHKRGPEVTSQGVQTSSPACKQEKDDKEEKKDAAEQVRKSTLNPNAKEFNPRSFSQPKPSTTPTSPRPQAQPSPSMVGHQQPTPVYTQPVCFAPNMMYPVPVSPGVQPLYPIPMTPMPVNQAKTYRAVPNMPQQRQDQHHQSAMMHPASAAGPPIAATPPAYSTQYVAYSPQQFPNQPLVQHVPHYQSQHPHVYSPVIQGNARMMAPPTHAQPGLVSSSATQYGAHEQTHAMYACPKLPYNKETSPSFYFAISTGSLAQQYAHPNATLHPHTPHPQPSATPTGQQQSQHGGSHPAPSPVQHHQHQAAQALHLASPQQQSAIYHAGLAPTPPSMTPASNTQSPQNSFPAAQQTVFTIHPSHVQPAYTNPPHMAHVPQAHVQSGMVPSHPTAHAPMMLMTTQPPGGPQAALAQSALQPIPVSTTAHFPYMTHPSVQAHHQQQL
Assay type: functional

| SMILES | Potency |
| --- | --- |
| Cn1c(N)c(C(=O)CN2CCc3ccccc3C2)c(=O)n(C)c1=O | inactive |
| Oc1c(Cl)cc(Cl)cc1/C=N/NC(=S)NC1CC2C=CC1C2 (configuration not stated) | inactive |
| COc1cc(/C=C/C(=O)OCC(=O)Nc2ccc(Cl)cn2)ccc1O | inactive |
| CC(C)(C)C(=O)Nc1ccc(C(=O)Nc2cccc(Oc3ccc(C(=O)O)c(C(=O)O)c3)c2)cc1 | inactive |
| Cc1sc2nc(C(C)C)nc(SCC(=O)N3CCN(C(=O)c4ccco4)CC3)c2c1C | 39.8 µM (active) |
| Cc1nnc2ccc(-c3ccc(NC(=O)c4ccco4)cc3)nn12 | inactive |
| O=C1Nc2cc(C(=O)N3CCOCC3)ccc2S/C1=C/c1ccccc1F | inactive |
| Cc1ccc2nc(N3CCN(C(=O)CCCC(=O)O)CC3)nc(-c3ccccc3)c2c1 | inactive |
| O=C1c2cccc(NCCCNCCO)c2C(=O)c2cccc(NCCCNCCO)c21 | 15 µM (active) |
| CCN(CC)CCNC(=O)C(Cl)=C1C(Cl)=C(Cl)C(Cl)=C1Cl | 44.7 µM (active) |
| O=C(CN1CCCc2ccccc21)Nc1ccccc1[N+](=O)[O-] | inactive |
| CCn1nc(NC(=O)c2ccccc2)c2cc3cccc(C)c3nc21 | inactive |
| O=C(NCc1ccc(Cl)cc1)C1CCCN(C(=O)c2ccc(Cl)cc2)C1 (configuration not stated) | inactive |
| C/C(=N\NC(=S)NCCc1ccccc1)c1ccc(Cl)cc1Cl | inactive |
| Cc1c(CC(=O)N2CCN(C(=O)C3COc4ccccc4O3)CC2)c(=O)oc2cc(O)c(Cl)cc12 (configuration not stated) | inactive |
| Cc1ccc(NC(=O)CSc2nnc(-c3cc(C)on3)o2)cc1 | inactive |
| O=C(Nc1ccc(N2CCN(C(=O)c3ccco3)CC2)cc1)c1cc(Br)ccc1Cl | 35.5 µM (active) |
| O=S(=O)(c1ccc2ccccc2c1)N1CCc2ccccc21 | inactive |
| Cc1c(CCC(=O)O)c(=O)oc2c(C)c3occ(-c4ccc(Cl)cc4)c3cc12 | inactive |
| CN(CC(=O)Nc1cccc(Cl)c1)S(=O)(=O)c1ccc2[nH]c3c(c2c1)CCCC3 | 39.8 µM (active) |
| CCOC(=O)c1cnc2ccc3ccccc3c2c1O | inactive |
| Cc1cc(C(=O)NNC(=O)c2ccc(C(F)(F)F)cc2)no1 | inactive |

| SMILES | Potency |
| --- | --- |
| COc1cc(OC)nc(-n2ncc(Br)c(Br)c2=O)n1 | 10.6 µM (active) |
| Cc1cc(Cl)cc(C)c1OCC(=O)NC1CCCCCC1 | inactive |
| CCN1C/C(=C\c2cc(OC)c(OC)c(OC)c2)C2=NN(c3ccccc3)C(c3cc(OC)c(OC)c(OC)c3)C2C1 (configuration not stated) | inactive |
| O=C(CCl)Nc1ccc(S(=O)(=O)NC2=NCCCCC2)cc1 | 13.4 µM (active) |
| Cc1cccn2c(=O)c3cc(C#N)c(=O)n(Cc4cccnc4)c3nc12 | inactive |
| Cc1nc2nc(-c3ccc(F)cc3)cn2nc1C | inactive |
| O=C1/C(=C\c2cccc(O)c2O)SC(=S)N1Cc1ccccc1 | 31.6 µM (active) |
| CCN(CC)C(=O)COc1ccc(/C=C(\C#N)S(=O)(=O)c2ccccc2)cc1OC | inactive |
| COc1cccc(-c2ccc3c(N)c(C(=O)Nc4ccc(Cl)cc4F)sc3n2)c1 | inactive |
| CCOc1ccc(N2CC(C(=O)Nc3ccc(S(=O)(=O)NCC4CCCO4)cc3)CC2=O)cc1 (configuration not stated) | inactive |
| COCCCn1/c(=N/C(=O)c2ccncc2)c(C#N)cc2c(=O)n3cccc(C)c3nc21 | inactive |
| Cc1c(N(C)S(=O)(=O)c2cccc(C(=O)NCc3cccnc3)c2)c(=O)n(-c2ccccc2)n1C | inactive |
| Cc1ccc(C)n1NC(=O)c1ccc([N+](=O)[O-])cc1 | inactive |
| CC(C)c1ccc(-n2nc3ccc(N)cc3n2)cc1 | inactive |
| COc1cc(OC)cc(C(=O)NC(C(=O)NCCc2ccccn2)C(C)C)c1 (configuration not stated) | inactive |
| CCc1nc(Nc2cccc(OC)c2)c2oc3ccccc3c2n1 | inactive |
| O=[N+]([O-])c1ccc(N(c2ccccc2)c2ccccc2)cc1 | inactive |
| CCN1CCc2c(sc(NC(=O)Nc3ccc(Cl)c(Cl)c3)c2C(N)=O)C1 | inactive |
| Cc1cccn2c(=O)c3cc(C(=O)NCc4cccnc4)c(=N)n(C(C)C)c3nc12 | inactive |
| COCC/N=C1/Sc2nc3ccc(C)cc3cc2CN1Cc1cccs1 | inactive |
| COc1ccc(C(=O)/C=C/C(=O)N(Cc2ccccc2OC)C(C(=O)NC2CCCCC2)c2ccncc2)c(O)c1 (configuration not stated) | 26.7 µM (active) |
| CC(=O)NCCc1nc2cc(NC(=O)c3cccs3)ccc2n1C | inactive |

| SMILES | Potency |
| --- | --- |
| O=C(Cc1ccc(Cl)cc1)N1CCc2ccccc2C1 | inactive |
| Cc1cccc(NC(=O)c2nc(S(=O)(=O)Cc3ccccc3)ncc2Cl)c1 | 35.5 µM (active) |
| COc1cc2ccc(=O)oc2c(O)c1OCC=C(C)C | inactive |
| Cc1ccccc1CSc1nnc(-c2cnccn2)n1C | inactive |
| O=C1Nc2ccccc2/C1=C/c1c[nH]c(-c2ccccc2)n1 | inactive |
| CC(C)NC(=O)N1c2ccccc2Sc2ccccc21 | inactive |
| Cc1onc(-c2ccccc2)c1C(=O)OCCOc1ccccc1F | inactive |
| C[C@@H]1CN([C@H](C)CO)C(=O)c2cccc(NC(=O)Nc3ccc(F)cc3)c2O[C@H]1CN(C)C(=O)Nc1ccc(C(F)(F)F)cc1 | 28.2 µM (active) |
| COc1ccccc1-c1ccc(SCc2cccc(F)c2)nn1 | inactive |
| CN(C)CC(CCC(CN(C)C)C(O)(c1ccccc1)c1ccccc1)C(O)(c1ccccc1)c1ccccc1 (configuration not stated) | 28.2 µM (active) |
| COc1ccccc1C(C[N+](=O)[O-])c1c(N)n(C)c(=O)n(C)c1=O (configuration not stated) | 14.1 µM (active) |
| Cc1n[nH]c(C)c1S(=O)(=O)N(CC(=O)NC(C)c1ccccc1)c1ccc(C(C)C)cc1 (configuration not stated) | 35.5 µM (active) |
| COc1ccc(Cl)cc1NC(=O)CNC(c1ccccc1)c1ccccc1 | inactive |
| CCn1c(O)c(N=NC(S)=NCC2CCCO2)c2ccccc21 (configuration not stated) | 8.91 µM (active) |
| CCOc1ccc(S(=O)(=O)N(CC)CC(=O)N2CCCC2)cc1C | inactive |
| CCC(=C(c1ccc(OC)cc1)c1ccc(OC)cc1)c1cn(CC(O)CN(CCO)CCO)c2ccccc12 (configuration not stated) | 39.8 µM (active) |
| O=C(N[C@@H](Cc1ccccc1)C(=O)OCc1ccccc1)c1[nH]cnc1C(=O)N1CCN(c2ccccc2)CC1 | 22.4 µM (active) |
| COc1ccc(-c2cc(=O)oc3c4c(ccc23)OCN(Cc2cccc(OC)c2)C4)cc1 | inactive |
| O=C(O)c1cc(/C=C/c2ccc(N3CCOCC3)cc2)nc2ccccc12 | inactive |
| O=CNc1ccc2c3c(cccc13)-c1ccccc1-2 | inactive |
| COc1ccc(-c2cc(C(F)(F)F)n3nc(C(=O)NCCCN4CCOCC4)cc3n2)cc1 | inactive |
| COc1ccc(Cc2nnc(S)n2NC(=O)Nc2ccc(C)cc2)cc1 | inactive |

| SMILES | Potency |
| --- | --- |
| CCn1cc(C(=O)N(C)Cc2ccc(OC(F)F)cc2)c(=O)c2ccc(C)nc21 | inactive |
| Nc1c(C(=O)Nc2ccccc2F)sc2nc(-c3cccnc3)ccc12 | inactive |
| Cc1cccn2c(=O)c3cc(C(=O)NC4CCCCCC4)sc3nc12 | inactive |
| Cc1cccc(N2CCN(S(=O)(=O)c3cccs3)CC2)c1C | inactive |
| CC(C)(C)c1ccc(CN2N=Nc3ccccc3S2(=O)=O)cc1 | 39.8 µM (active) |
| COc1ccc(-c2oc3ccccc3c(=O)c2OC(C)=O)cc1 | inactive |
| Cc1ccccc1OCC(=O)OCC(=O)c1ccc[nH]1 | inactive |
| COc1ccccc1CNc1nc(NCC2CC2)nc2ccsc12 | 15.8 µM (active) |
| COc1ccc(CCN2C(=O)COc3ccccc3C2C(=O)Nc2ccc3c(c2)OCCO3)cc1OC (configuration not stated) | 25.1 µM (active) |
| CC(C)(C)NC(=O)Cn1c(SCC(=O)NC2CC2)nc2ccccc21 | inactive |
| COc1cc(N)ccc1Nc1c2ccccc2nc2ccccc12 | inactive |
| CCOC(=O)Cc1cnc(NC(=O)CSc2nc(C)c(CC)c(O)n2)s1 | inactive |
| COc1ccc(S(=O)(=O)N(C)C[C@@H]2OCCCC[C@@H](C)Oc3ccc(NC(=O)NC(C)C)cc3C(=O)N([C@H](C)CO)C[C@@H]2C)cc1 | inactive |
| COc1ccc(-n2nc(C)c3onc(C)c3c2=O)cc1 | inactive |
| Cc1ccc2nc(-c3ccc(NS(=O)(=O)c4ccc(F)cc4)cc3)sc2c1 | inactive |
| Cc1cc(-n2c(=O)c(C#N)cc3c(=O)n4ccccc4nc32)no1 | inactive |
| COCCNc1nnc(SCC(=O)Nc2cc(C)on2)s1 | inactive |
| CCN(CC)CCCNC(=O)c1cc2c(-c3ccc(Cl)cc3)nn(C)c2s1 | 17.8 µM (active) |
| CCOC(=O)c1sc2nc(-c3cccnc3)ccc2c1N | inactive |
| CCN(CC(=O)NCc1ccc(F)cc1)C(=O)/C=C/c1cccs1 | inactive |
| CC(C)C[C@H](NC(=O)c1[nH]cnc1C(=O)N[C@H](C)c1ccccc1)C(=O)OC(C)(C)C | 39.8 µM (active) |
| CC(C)(C)OC(=O)c1c(N)n(CCCN2CCCC2=O)c2nc3ccccc3nc12 | inactive |

| SMILES | Potency |
| --- | --- |
| COc1ccc2c(c1)cc(C(=O)N/N=C/c1c(O)c(C(=O)O)cc3ccccc13)n2C | inactive |
| COc1ccc(-c2nn(-c3ccccc3)cc2/C=N/N=C(N)N)cc1OC | 39.8 µM (active) |
| O=C(O)/C=C/c1cn(Cc2ccccc2)nc1-c1cccs1 | inactive |
| CC[C@]1(c2ccccc2OC)ON(c2ccccc2C(F)(F)F)C1=O | 35.5 µM (active) |
| CC1CCN(c2nc(Cl)nc(Nc3ccc([N+](=O)[O-])cc3)n2)CC1 | 39.8 µM (active) |
| O=C(/C=C/c1ccc([N+](=O)[O-])o1)NNC(=O)c1ccc(F)cc1 | 7.08 µM (active) |
| CN1C[C@@H]2[C@@H]3C(=O)N(Cc4ccccc4)C(=O)[C@@H]3[C@](Cc3ccccc3)(C1=O)N2C(=O)c1ccc(C(C)(C)C)cc1 | 15.8 µM (active) |
| COc1ccc(-c2cc(C(F)(F)F)c3c(N)c(C(=O)NCCSC)sc3n2)cc1 | inactive |
| CCCCCCn1c(SCCOC)nc2c1c(=O)[nH]c(=O)n2C | inactive |
| NC(Cc1ccc(Cl)cc1)c1csc(Nc2ccc(C(=O)c3ccccc3)cc2)n1 (configuration not stated) | 39.8 µM (active) |
| Cc1ccc(Nc2c(-c3ccsc3)nc3cccc(C)n23)cc1 | 25.1 µM (active) |
| COc1ccccc1C1CN(c2ccc(F)cc2F)N=C1c1cccs1 (configuration not stated) | inactive |
| O=C(CN1C(=O)CSc2ccc(C(F)(F)F)cc21)Nc1ccccc1 | inactive |
| Cc1c(NC(=O)CCC2CCCCC2)cc(C(=O)N2CCOCC2)cc1[N+](=O)[O-] | inactive |
| NC(c1ccccc1)c1csc(Nc2ccc(C(F)(F)F)cn2)n1 (configuration not stated) | 35.5 µM (active) |
| CSc1ccc(/C=C/c2ccc3cccc(O)c3n2)cc1 | inactive |
| Cc1cc(Nc2cccc(O)c2)c2cccc(Br)c2n1 | 8.91 µM (active) |
| Cc1ccc(NC(=O)c2sc3nc(C)cc(C)c3c2N)cc1 | inactive |
| COC(=O)Cc1c(C)c2cc3c(c(C)c2oc1=O)OCN(CCc1ccc(OC)cc1)C3 | inactive |
